For 40 compounds, differential viability (reversal) and viability results are on record in PubChem BioAssay.

Activity calls are given as the source filed them.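 Rule for the calls: active = viability loss from added drug above about 55%, and viability with drug at most 40%, in both replicates (limit read from the data, passing the limit was not always enough); inconclusive = both conditions met in only one replicate; inactive = neither replicate meets both conditions.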

The nature of the first assay: MRP1 drug-resistance reversers in H69AR cells – cell-based, doxorubicin co-treatment, pilot screen (AID 601). Conditions: H69AR cells + 2 uM doxorubicin, CellTiter-Glo, 72 h; at 10 µM; stronger effect = higher value. Background: Cellular ATP, detected with luciferase, serves as a proxy for viable cell number.
Turning to `Cc1ccc(-c2nnn(CC(=O)N(CC(=O)NC3CCCCC3)c3cnc4ccccc4c3)n2)o1`, the differential viability (reversal) is 15.9% (inactive).

Consider `COCc1nnc(NC(=O)CCCOc2ccccc2)s1`, for which the differential viability (reversal) was 10.4% (inactive).

Consider `CCc1cc2ccc(C)cc2nc1SCC(=O)N1CCN(C(=O)c2ccco2)CC1`, for which the differential viability (reversal) is -5.54% (inactive).

Regarding `NC(=O)NC(c1ccccc1)c1ccccc1F` (stereo not given), the differential viability (reversal) is 6.78% (inactive).

As to `CC(C)c1nnc(SCC(=O)NCc2ccco2)n1C`, the differential viability (reversal) was -5.55% (inactive).

Consider `Cn1c(=O)c2c(nc(NCCCO)n2C/C=C/c2ccccc2)n(C)c1=O`, for which the differential viability (reversal) is -14.8% (inactive).

With `O=C(Nc1c(-c2ccccc2)nc2ccccn12)c1ccco1`, the differential viability (reversal) is 16.5% (inactive).

For `Nc1nc(N2C(=O)C3CC=CCC3C2=O)nn1-c1ccccc1` (stereo not given), the differential viability (reversal) is 2.73% (inactive).

On to `COc1ccc(C(=O)NCc2nnc(SCC(=O)Nc3cc(C)cc(C)c3)o2)cc1OC`, for which the differential viability (reversal) is 7.32% (inactive).

On to `c1coc(Cn2nnnc2CN2CCN(C3CCCC3)CC2)c1`, for which the differential viability (reversal) was 4.64% (inactive).

For `O=C(C1CCN(c2nnnn2-c2ccccc2)CC1)N1CCN(c2ccccc2)CC1`, the differential viability (reversal) was 1.51% (inactive).

With `COC(=O)c1ccc(CNC(=O)COc2ccccc2Br)o1`, the differential viability (reversal) is 15% (inactive).

As to `CCOC(=O)C1CCCN(c2c(NCc3ccco3)c(=O)c2=O)C1` (stereo not given), the differential viability (reversal) is 11.7% (inactive).

On to `CC1(C)NC(=O)N(CC(O)CN(Cc2ccccc2)Cc2ccccc2)C1=O` (stereo not given), for which the differential viability (reversal) is 13.7% (inactive).

For `O=C1c2ccccc2C(O)(Cc2ccccc2)N1Cc1ccco1` (stereo not given), the differential viability (reversal) was 10.1% (inactive).

For `Cc1onc(-c2ccccc2)c1C(N)=O`, the differential viability (reversal) was 13.8% (inactive).

`CCC1(CC)NC(=O)NC1=O`: the differential viability (reversal) was 14.9% (inactive).

In the case of `Cc1ccc2[nH]c3c(c2c1)CCc1cn[nH]c1-3`, the differential viability (reversal) was -18.3% (inactive).

`COc1ccc(C(=O)Nn2c(C3CCC3)nc3ccccc3c2=O)c(OC)c1`: the differential viability (reversal) was 30% (inactive).

For the compound `CCOC(=O)CSc1nnc(CCc2nc3ccccc3[nH]2)n1C`, the differential viability (reversal) is 1.34% (inactive).

In the case of `COC(=O)c1[nH]c2cc(OC)ccc2c1NC(=O)CCN1CCCCC1`, the differential viability (reversal) was 2.35% (inactive).

In the case of `Nc1nnc(C(=O)c2ccccc2N)s1`, the differential viability (reversal) is 5.43% (inactive).

`CCn1c(C(=O)OC)cc2c1ccn2-c1ccc(F)cc1`: the differential viability (reversal) is 7.09% (inactive).

As to `CC(C)C(NC(=O)c1ccco1)C(=O)NCC(c1ccco1)N1CCCCC1` (stereo not given), the differential viability (reversal) is 18.1% (inactive).

Take `Cc1cc2ccccn2c1C(=O)c1ccncc1`: the differential viability (reversal) is 9.15% (inactive).

For the compound `CCCCc1c(O)nc(SCCN(C)C)n(-c2ccccc2)c1=O`, the differential viability (reversal) was 2.55% (inactive).

For the compound `COc1ccccc1N1CCN(c2nc3ccccc3nc2C(C#N)C(=O)OC(C)C)CC1` (stereo not given), the differential viability (reversal) was 3.12% (inactive).

With `CC1CCN(Cc2ccc(-c3nn[nH]n3)cc2)CC1`, the differential viability (reversal) was 0.33% (inactive).

Turning to `CCCCCc1c(C)nc(N2CCc3ccccc32)[nH]c1=O`, the differential viability (reversal) was -0.605% (inactive).

Regarding `COc1cccc(-n2c(SC3CCOC3=O)nc3ccccc3c2=O)c1` (stereo not given), the differential viability (reversal) is 10.5% (inactive).

`O=C(Nc1ccccc1C(=O)N1CCCCCC1)c1cccc(S(=O)(=O)N2CCOCC2)c1`: the differential viability (reversal) is -7.13% (inactive).

In the case of `COc1cc(OC)cc(C(=O)NCCN2CCOCC2)c1`, the differential viability (reversal) is 1.49% (inactive).

In the case of `Cc1ccc(C)c(NC(=O)CC(NCCCN2CCOCC2)C(=O)O)c1` (stereo not given), the differential viability (reversal) is -8.47% (inactive).

On to `O=C(CN(C(=O)CCC(=O)Nc1nccs1)c1ccccc1F)NCC1CCCO1` (stereo not given), for which the differential viability (reversal) was 9.81% (inactive).

In the case of `CCOC(=O)N1CCN(C(=O)CSc2nnc(-c3cc(OC)cc(OC)c3)o2)CC1`, the differential viability (reversal) was -3.85% (inactive).

As to `Cc1ccc2nc(NC(=O)C3CCCN(S(=O)(=O)c4cnc[nH]4)C3)sc2c1` (stereo not given), the differential viability (reversal) was -9.05% (inactive).

`C=Cn1nc(C)c2ccccc2c1=O`: the differential viability (reversal) was 4.88% (inactive).

Regarding `CCC(C)(C(=O)NC1CCCC1)N(C(=O)c1cnccn1)c1c(C)n(C)n(-c2ccccc2)c1=O` (stereo not given), the differential viability (reversal) is 0.145% (inactive).

For `Cc1ccc(NC(=O)C2CCCN(S(=O)(=O)c3cnc[nH]3)C2)c(Br)c1` (stereo not given), the differential viability (reversal) was 8.17% (inactive).

Take `CC(=O)Nn1c(C)nnc1-n1nc(C)cc1C`: the differential viability (reversal) was 4.38% (inactive).

The same assay, now with this note: H69AR cells + 2 uM doxorubicin, CellTiter-Glo, 72 h; measured here: viability with 2 uM doxorubicin; at 10 µM; stronger effect = lower value.
Take `Cc1ccc(-c2nnn(CC(=O)N(CC(=O)NC3CCCCC3)c3cnc4ccccc4c3)n2)o1`: the viability – broadly, a read-out of living cells in per cent, often relative to untreated cells – came to 80.6%.

As for `COCc1nnc(NC(=O)CCCOc2ccccc2)s1`, the viability worked out at 88.1%.

Regarding `CCc1cc2ccc(C)cc2nc1SCC(=O)N1CCN(C(=O)c2ccco2)CC1`, the viability is 70%.

As for `NC(=O)NC(c1ccccc1)c1ccccc1F` (stereo not given), the viability came out at 98.3%.

For `CC(C)c1nnc(SCC(=O)NCc2ccco2)n1C`, the viability was 85.2%.

For the compound `Cn1c(=O)c2c(nc(NCCCO)n2C/C=C/c2ccccc2)n(C)c1=O`, the viability is 98%.

Consider `O=C(Nc1c(-c2ccccc2)nc2ccccn12)c1ccco1`, for which the viability is 86.9%.

Turning to `Nc1nc(N2C(=O)C3CC=CCC3C2=O)nn1-c1ccccc1` (stereo not given), the viability came to 96%.

For `COc1ccc(C(=O)NCc2nnc(SCC(=O)Nc3cc(C)cc(C)c3)o2)cc1OC`, the viability was found to be 82%.

On to `c1coc(Cn2nnnc2CN2CCN(C3CCCC3)CC2)c1`, for which the viability was found to be 88.6%.

For the compound `O=C(C1CCN(c2nnnn2-c2ccccc2)CC1)N1CCN(c2ccccc2)CC1`, the viability came to 77.5%.

As to `COC(=O)c1ccc(CNC(=O)COc2ccccc2Br)o1`, the viability is 87.6%.

On to `CCOC(=O)C1CCCN(c2c(NCc3ccco3)c(=O)c2=O)C1` (stereo not given), for which the viability amounted to 82.6%.

For the compound `CC1(C)NC(=O)N(CC(O)CN(Cc2ccccc2)Cc2ccccc2)C1=O` (stereo not given), the viability came to 78.9%.

As to `O=C1c2ccccc2C(O)(Cc2ccccc2)N1Cc1ccco1` (stereo not given), the viability is 85.6%.

For the compound `Cc1onc(-c2ccccc2)c1C(N)=O`, the viability worked out at 86.7%.

As for `CCC1(CC)NC(=O)NC1=O`, the viability worked out at 90.1%.

For `Cc1ccc2[nH]c3c(c2c1)CCc1cn[nH]c1-3`, the viability is 56.7%.

For the compound `COc1ccc(C(=O)Nn2c(C3CCC3)nc3ccccc3c2=O)c(OC)c1`, the viability stood at 80.7%.

`CCOC(=O)CSc1nnc(CCc2nc3ccccc3[nH]2)n1C`: the viability is 101%.

In the case of `COC(=O)c1[nH]c2cc(OC)ccc2c1NC(=O)CCN1CCCCC1`, the viability came out at 95.8%.

Regarding `Nc1nnc(C(=O)c2ccccc2N)s1`, the viability was found to be 90.9%.

For `CCn1c(C(=O)OC)cc2c1ccn2-c1ccc(F)cc1`, the viability was 75.9%.

Turning to `CC(C)C(NC(=O)c1ccco1)C(=O)NCC(c1ccco1)N1CCCCC1` (stereo not given), the viability was found to be 75.8%.

On to `Cc1cc2ccccn2c1C(=O)c1ccncc1`, for which the viability came out at 78.8%.

Regarding `CCCCc1c(O)nc(SCCN(C)C)n(-c2ccccc2)c1=O`, the viability is 99%.

Take `COc1ccccc1N1CCN(c2nc3ccccc3nc2C(C#N)C(=O)OC(C)C)CC1` (stereo not given): the viability was determined as 77.2%.

`CC1CCN(Cc2ccc(-c3nn[nH]n3)cc2)CC1`: the viability came to 94.7%.

With `CCCCCc1c(C)nc(N2CCc3ccccc32)[nH]c1=O`, the viability is 95.2%.

With `COc1cccc(-n2c(SC3CCOC3=O)nc3ccccc3c2=O)c1` (stereo not given), the viability was determined as 83.8%.

With `O=C(Nc1ccccc1C(=O)N1CCCCCC1)c1cccc(S(=O)(=O)N2CCOCC2)c1`, the viability came to 103%.

As to `COc1cc(OC)cc(C(=O)NCCN2CCOCC2)c1`, the viability turned out to be 92.6%.

`Cc1ccc(C)c(NC(=O)CC(NCCCN2CCOCC2)C(=O)O)c1` (stereo not given): the viability was 96.8%.

As for `O=C(CN(C(=O)CCC(=O)Nc1nccs1)c1ccccc1F)NCC1CCCO1` (stereo not given), the viability was determined as 90.4%.

As to `CCOC(=O)N1CCN(C(=O)CSc2nnc(-c3cc(OC)cc(OC)c3)o2)CC1`, the viability is 89.5%.

As for `Cc1ccc2nc(NC(=O)C3CCCN(S(=O)(=O)c4cnc[nH]4)C3)sc2c1` (stereo not given), the viability came to 90.9%.

Regarding `C=Cn1nc(C)c2ccccc2c1=O`, the viability was determined as 85.2%.

As to `CCC(C)(C(=O)NC1CCCC1)N(C(=O)c1cnccn1)c1c(C)n(C)n(-c2ccccc2)c1=O` (stereo not given), the viability worked out at 91.2%.

As for `Cc1ccc(NC(=O)C2CCCN(S(=O)(=O)c3cnc[nH]3)C2)c(Br)c1` (stereo not given), the viability was determined as 93.3%.

As to `CC(=O)Nn1c(C)nnc1-n1nc(C)cc1C`, the viability worked out at 93.4%.
